In PubChem BioAssay AID485281 (National Center for Advancing Translational Sciences (NCATS), 2010):
The campaign covered roughly 350,000 compounds. About 260 (0.074%) were called active. Not shown: some 8% with an inconclusive outcome. Calls come from the whole dose curve; as a rule, active = well fitted inhibition curve with a large enough effect; inconclusive = small, poorly fitted or top-dose-only effect; inactive = no such curve, though single readings can be large or run the other way. The entries come from a sample that favours actives as a whole.

target: Ferritin light chain (Equus caballus) (UniProt P02791); assay: qHTS Assay for Identification of Novel General Anesthetics; conditions: apoferritin/1-aminoanthracene competitive binding, fluorescence; series mostly up to 77.5 µM; activity change, negative = displacement: at the top concentration; note: nearly all actives have a fitted effect of over 20% in size
From the text: Source: NIH Chemical Genomics Center [NCGC]
Assay Submitter: Roderic Eckenhoff, University of Pennsylvania
Screening Center PI: Christopher P. Austin, NIH
Probe Development: NIH Chemical Genomics Center [NCGC]
Anesthetic development has remained a largely empirical process. There are growing concerns about the cognitive effects of known general anesthetics and acceleration of the onset of neurodegenerative disease. The compounds' toxicity and multiple specific binding targets in the mammalian brain [4] has made them less attractive as drug leads. In this assay, a GABAergic mimetic model system, apoferritin and a profluorescent 1-aminoanthracene ligand (1-AMA), was used to construct a competitive binding assay for identification of novel general anesthetics. The assay was validated for 1-AMA using other known anesthetics, such as isoflurane (CID:3763) and propofol (CID: 4943), [6].
[1] S.L. Bianchi, T. Tran, C. Liu, S. Lin, Y. Li, J.M. Keller, R.G. Eckenhoff, and M.F. Eckenhoff, Brain and behavior changes in 12-month-old Tg2576 and nontransgenic mice exposed to anesthetics. Neurobiol Aging 29 (2008) 1002-10.
[2] Z. Xie, Y. Dong, U. Maeda, R.D. Moir, W. Xia, D.J. Culley, G. Crosby, and R.E. Tanzi, The inhalation anesthetic isoflurane induces a vicious cycle of apoptosis and amyloid beta-protein accumulation. J Neurosci 27 (2007) 1247-54.
[3] P. Honegger, and J.M. Matthieu, Selective toxicity of the general anesthetic propofol for GABAergic neurons in rat brain cell cultures.
[4] M.F. Eckenhoff, K. Chan, and R.G. Eckenhoff, Multiple specific binding targets for inhaled anesthetics in the mammalian brain. J Pharmacol Exp Ther 300 (2002) 172-9.
[5] C.A. Butts, J. Xi, G. Brannigan, A.A. Saad, S.P. Venkatachalan, R.A. Pearce, M.L. Klein, R.G. Eckenhoff, and I.J. Dmochowski, Identification of a fluorescent general anesthetic, 1-aminoanthracene. Proc Natl Acad Sci U S A 106 (2009) 6501-6.
[6] W.A. Lea, J. Xi, A. Jadhav, L. Lu, C.P. Austin, A. Simeonov, and R.G. Eckenhoff, A high-throughput approach for identification of novel general anesthetics. PLoS One 4 (2009) e7150.
Three uL of reagents (free 1-AMA (50% saturated solution of 1-aminoanthracene
in PBS) in columns 3, 4 as negative control and 1-AMA/apoferritin mixture (10 uM horse-spleen apoferritin in 50% saturated 1-aminoanthracene in PBS) in columns 1, 2, 5-48) was dispensed into 1536-well Greiner black assay plates. Compounds (23 nL) were transferred via Kalypsys pintool equipped with 1,536-pin array (10 nL slotted pins, V&P Scientific, San Diego, CA). Titration of the positive control, propofol, were delivered via pin transfer from separate control plates to the 2nd column of each assay plate. The starting concentration of the control, dissolved in DMSO, was at 160 mM, followed by two-fold dilution points in duplicate, for a total of 16 concentrations. The plates were incubated for 10 min at room temperature, and then read on an EnVision HTS multilabel reader (Perkin-Elmer, Waltham, MA) (end point read, 3 min/plate) using Fura2 BFP excitation filter (380 nm, bandwidth 10 nm) and fluorescein emission filter (535 nm, bandwidth 25 nm) set. A LANCE/DELFIA dichroic mirror with a cutoff wavelength at 400 nm was used to maximize signal accuracy and strength. Vehicle-only plates, with DMSO being pin-transferred to the entire column 5-48 compound area, were inserted uniformly at the beginning and the end of each library in order to monitor for and record any shifts in the background. Activity was computed as the normalized fluorescence response relative to free 1-AMA and 1-AMA/apoferritin complex values. Concentration-effect relationships were derived by using curve fitting algorithms developed in-house (http://ncgc.nih.gov/pub/openhts/). A four parameter Hill equation was fitted to the concentration-response data by minimizing the residual error between the modeled and observed responses.
% is set by controls: 0 for no effect and ±100 for the full control effect; potency is the fitted concentration of half-maximal effect.

Chain of Ferritin light chain (Equus caballus) (P02791 2-175 limits assumed): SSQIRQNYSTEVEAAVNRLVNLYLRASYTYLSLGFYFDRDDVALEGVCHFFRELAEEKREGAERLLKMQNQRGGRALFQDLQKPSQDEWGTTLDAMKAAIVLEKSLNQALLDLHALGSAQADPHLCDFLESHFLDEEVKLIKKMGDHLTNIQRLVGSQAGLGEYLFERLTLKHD

Activity change, negative = displacement, inactive:
CCOc1ccccc1C(=O)Nc1ccc2c(c1)N(C)C(=O)c1ccccc1S2 -13.2%
CCN(CC)S(=O)(=O)c1nnc(NC(=O)COc2ccccc2Cl)s1 -19.9%
Cc1cc(O)c(C(c2ccccc2)N2CCN(c3ccccc3F)CC2)c(=O)n1Cc1ccco1 (centres undefined) -12.2%
CCOC(=O)c1cnc2c(C)cc(C)cc2c1Nc1ccc(N2CCOCC2)cc1 -13.5%
O=C(NCC12CC3CC(CC(C3)C1)C2)c1cc2nc(-c3ccccc3)cc(C(F)(F)F)n2n1 -6.46%
Cc1nn(C(C)C(=O)NCCc2ccccc2)c(=O)c2c1sc1ccccc12 (centres undefined) 78.3%
O=C(NCCCN1CCN(c2cccc(Cl)c2)CC1)c1nnc(Cc2ccc(F)cc2Cl)o1 -1.63%
Cc1c(Cl)cccc1NC(=O)Cn1cc(C(=O)c2cccs2)c2ccccc21 -3.85%
Cc1ccccc1C(=O)N(Cc1ccc(N(C)C)cc1)CC1CCCO1 (centres undefined) -3.91%
CCOc1ccc(C(NC(=O)c2cc(OC)c(OC)c(OC)c2)c2cc(Cl)c3cccnc3c2O)cc1 (centres undefined) -4.02%
CC(C)c1ccc(NC(=O)Cn2c3ncccc3c(=O)n2-c2ccccc2)cc1 2.35%
CCOc1cc(C2c3c(-c4ccc(Br)cc4)n[nH]c3C(=O)N2c2ccc(Cl)cc2)ccc1O (centres undefined) -6.72%
Cc1ccc(-c2nc(SCc3ccc(Br)cc3)n3[nH]c(=O)cc3n2)cc1 2.21%
Cc1ccc2nc(-c3ccc(C)c(NC(=O)Cc4ccccc4)c3)oc2c1 -0.615%
Cc1cccc2nc(-c3ccc(Cl)s3)c(Nc3ccc4c(c3)OCCO4)n12 58.8%
CCc1ccc(NC(=O)C2CCCN2S(=O)(=O)c2ccc3nc(-c4ccccc4)[nH]c3c2)cc1 (centres undefined) 45.5%
O=C(NCCNc1ccccc1[N+](=O)[O-])c1ccccc1F -17.2%
COc1ccc(-c2cccc(NS(=O)(=O)c3cc(C)c(OC)c(C)c3C)c2)nn1 -14.2%
CCCCN(CC)C(=O)c1c[nH]c2ccc(S(=O)(=O)Nc3cccc(OC)c3)cc2c1=O -15.8%
CCc1cccc(C)c1NS(=O)(=O)c1ccc(-c2cc(C)no2)s1 3.74%
CSc1ccc(C2c3c(oc4ccccc4c3=O)C(=O)N2CCCN2CCOCC2)cc1 (centres undefined) -3.91%
Cc1ccc(F)c(NC(=O)CCOc2ccccc2C)c1 -17.2%
COc1ccc(CC(=O)NCCc2sc3nc(-c4ccc(OC)cc4)nn3c2C)cc1 4.35%
Cc1cc(=O)n(CC(=O)Nc2cccc([N+](=O)[O-])c2)c(-n2nc(C)cc2C)n1 -3.5%
COc1ccc(N2CCN(C(=O)C3CCCN(C(=O)c4cc5sccc5n4C)C3)CC2)cc1 (centres undefined) 37%
CC(Nc1ccc(-c2nc(-c3ccco3)no2)cc1[N+](=O)[O-])c1ccccc1 (centres undefined) -15.1%
O=C(CSc1nccn1C1CCCC1)Nc1cc(C(F)(F)F)ccc1Cl -7.55%
Cc1cc(OCC(=O)NCC2(N(C)C)CCCCC2)cc(C)c1Cl -9.9%
COc1ccc2c(c1)CCc1c(C(=O)Nc3cc(C)ccc3O)noc1-2 -8.63%
CCN(CCCNC(=O)c1ccc(Sc2ccc(C)cc2)c(NC(C)=O)c1)c1cccc(C)c1 8.6%
CCC(=O)N1CCc2cc(S(=O)(=O)NC(C(=O)NCCc3ccc(C)cc3)C(C)C)ccc21 (centres undefined) -8.37%
Cc1c(-c2nsc(NC(=O)c3cccc(Cl)c3)n2)nnn1-c1ccccc1C(F)(F)F -23.3%
CCOc1ccc(OCC)c(NC(=O)CN(c2ccc(C)cc2)S(=O)(=O)c2c(C)n[nH]c2C)c1 -11.5%
CC(C)c1ccc(S(=O)(=O)Nc2ccc(O)c(Sc3nc4ccccc4s3)c2)cc1 -11.6%
Cc1c(Cl)cccc1-c1ccc(CNCCCSc2nnnn2C)o1 -11.2%
O=C(Nc1ccc(NC(=O)c2cccs2)cc1)c1ccc2ccccc2c1 8.46%
CCOC(=O)c1ccc(NC(=O)c2c(NCc3cccs3)sc3c2CCCC3)cc1 7.21%
COc1cccc(C(c2c(O)cc(C)n(Cc3ccco3)c2=O)N2CCN(c3ccccc3)CC2)c1 (centres undefined) 55.7%
COc1ccc(CCN2C(=O)N(c3cccc(OC)c3)C(=O)C2CC(=O)Nc2ccccc2)cc1 (centres undefined) 85.6%
Cc1ccc(C(=O)Nc2ccc(OCc3cc(=O)n4c5c(sc4n3)CCCC5)cc2)cc1 -0.406%
COc1ccc(NC(=O)CCN2CCN(CCO)CC2)cc1 -5.78%
COc1ccccc1CNC(=O)CCn1c(=O)c2ccccc2n(CC(=O)Nc2cccc(Cl)c2)c1=O -10.4%
CCC(=O)N1CCc2cc(S(=O)(=O)NC(Cc3ccccc3)C(=O)NCc3ccccc3)ccc21 (centres undefined) -3.69%
CCOc1ccc(NC(=O)c2c(NC(=O)Cc3ccccc3)sc3c2CCCCC3)cc1 -5.25%
O=C(CSc1nc(-c2cccc(F)c2)[nH]c1-c1ccccc1)Nc1ccc2c(c1)OCO2 37.9%
COc1ccc(CCNC(=O)c2ccc3c(c2)nc(C)n3-c2ccc(Br)cc2)cc1OC -10.5%
COc1ccc(Br)cc1C1CC(=O)Nc2c1c(C)nn2-c1nc(C)cc(C)n1 (centres undefined) 3.29%

Potency, active:
O=[N+]([O-])c1ccccc1NCc1ccc(Cl)cc1 8.91 µM
Cc1ccc(F)c(NC(=O)CCc2ccccc2)c1 12.6 µM
